For some assays here: Entries with a potency or affinity are not part of this list.
Assay: rescue of polyQ-huntingtin neuronal dysfunction in worms, whole organism, C. elegans mechanosensory neurons, N-terminal huntingtin (AID 1599)
Conditions: touch response, stronger effect = higher value

Structure (SMILES) | rescue above control
NC(=O)c1ccc[n+]([C@@H]2O[C@H](COP(=O)([O-])OP(=O)(O)OC[C@H]3O[C@@H](n4cnc5c(N)ncnc54)[C@H](O)[C@@H]3O)[C@@H](O)[C@H]2O)c1 | 2.62
Cn1c(=O)[nH]c2ncn(C)c2c1=O | -11.3
Cc1cc(C(C)(C)CC(C)(C)C)ccc1OCCOCC[N+](C)(C)Cc1ccccc1 | 0
Cn1c(=O)c2[nH]c(C3CCCC3)nc2n(C)c1=O | 12.7
CC(=O)N1CCN(c2ccc(OCC3CO[C@](Cn4ccnc4)(c4ccc(Cl)cc4Cl)O3)cc2)CC1 (stereo not given in full) | 0.92
CN[C@H](CC(=O)O)C(=O)O | -9
CN1CCc2cccc3c2C1Cc1ccc(O)c(O)c1-3 (stereo not given) | 3.21
COc1c2ccoc2cc2oc(=O)ccc12 | 6.75
C=C1c2c(Cl)ccc(O)c2C(O)=C2C(=O)[C@]3(O)C(O)=C(C(N)=O)C(=O)[C@@H](N(C)C)[C@@H]3[C@@H](O)[C@H]12 | 1.02
CC(CN(C)C)CN1c2ccccc2Sc2ccccc21 (stereo not given) | 0
CC(C(=O)O)c1ccc(N2Cc3ccccc3C2=O)cc1 (stereo not given) | -4.46
O=c1cc(-c2ccccc2)oc2c(O)c(O)ccc12 | -0.88
CN1CCc2c(c3ccccc3n2Cc2ccccc2)C1 | -5.3
NC(N)=NCCCCN=C(N)N | -1.01
NCCCCN | 9.16
Cc1cc(/C=C/c2ccc3cc(N(C)C)ccc3[n+]2C)c(C)n1-c1ccccc1 | 0
NCCSSCCN | -5.12
CC1(C)S[C@@H]2[C@H](NC(=O)Cc3ccccc3)C(=O)N2[C@H]1C(=O)O | -0.92
CN(C)CCOC(c1ccccc1)c1ccccc1 (tested in a mixture with another compound) | 26.8
Oc1cc(O)c2c(c1)O[C@H](c1ccc(O)c(O)c1)[C@@H](O)C2 | -5.75
C1N2CN3CN1CN(C2)C3 | -6.88
COc1cc(S(C)=O)ccc1-c1nc2ncccc2[nH]1 (stereo not given) | 8.66
NCCCS(=O)(=O)O | -7.13
COC(=O)[C@H]1[C@H]2C[C@H]3c4[nH]c5ccccc5c4CCN3C[C@H]2CC[C@@H]1O | 16.2
C[N+](C)(C)CC(O)CC(=O)O (stereo not given) | -5.96

Assay: inhibitors of mitochondrial cytochrome c release, biochemical, purified mitochondria (AID 1603);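 note: mouse liver mitochondria challenged with calcium chloride; signal normalized to the plate average as 100%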
Conditions: stronger effect = lower value

Structure (SMILES) | cytochrome c release ratio
NC(=O)c1ccc[n+]([C@@H]2O[C@H](COP(=O)([O-])OP(=O)(O)OC[C@H]3O[C@@H](n4cnc5c(N)ncnc54)[C@H](O)[C@@H]3O)[C@@H](O)[C@H]2O)c1 | 0.91
Cn1c(=O)[nH]c2ncn(C)c2c1=O | 1.26
Cc1cc(C(C)(C)CC(C)(C)C)ccc1OCCOCC[N+](C)(C)Cc1ccccc1 | 6.77
Cn1c(=O)c2[nH]c(C3CCCC3)nc2n(C)c1=O | 0.91
CC(=O)N1CCN(c2ccc(OCC3CO[C@](Cn4ccnc4)(c4ccc(Cl)cc4Cl)O3)cc2)CC1 (stereo not given in full) | 1.8
CN[C@H](CC(=O)O)C(=O)O | 0.78
CN1CCc2cccc3c2C1Cc1ccc(O)c(O)c1-3 (stereo not given) | 0.9
COc1c2ccoc2cc2oc(=O)ccc12 | 1.07
C=C1c2c(Cl)ccc(O)c2C(O)=C2C(=O)[C@]3(O)C(O)=C(C(N)=O)C(=O)[C@@H](N(C)C)[C@@H]3[C@@H](O)[C@H]12 | 0.58
CC(CN(C)C)CN1c2ccccc2Sc2ccccc21 (stereo not given) | 1.2
CC(C(=O)O)c1ccc(N2Cc3ccccc3C2=O)cc1 (stereo not given) | 1.17
O=c1cc(-c2ccccc2)oc2c(O)c(O)ccc12 | 0.65
CN1CCc2c(c3ccccc3n2Cc2ccccc2)C1 | 1.12
NC(N)=NCCCCN=C(N)N | 1.43
NCCCCN | 0.9
Cc1cc(/C=C/c2ccc3cc(N(C)C)ccc3[n+]2C)c(C)n1-c1ccccc1 | 0.75
NCCSSCCN | 1.22
CC1(C)S[C@@H]2[C@H](NC(=O)Cc3ccccc3)C(=O)N2[C@H]1C(=O)O | 0.98
CN(C)CCOC(c1ccccc1)c1ccccc1 (tested in a mixture with another compound) | 1.23
Oc1cc(O)c2c(c1)O[C@H](c1ccc(O)c(O)c1)[C@@H](O)C2 | 0.5
C1N2CN3CN1CN(C2)C3 | 1.01
COc1cc(S(C)=O)ccc1-c1nc2ncccc2[nH]1 (stereo not given) | 0.94
NCCCS(=O)(=O)O | 1.17
COC(=O)[C@H]1[C@H]2C[C@H]3c4[nH]c5ccccc5c4CCN3C[C@H]2CC[C@@H]1O | 1.18
C[N+](C)(C)CC(O)CC(=O)O (stereo not given) | 0.99

Source: PubChem BioAssay
